From ChEMBL document CHEMBL4513135, “CO-ADD screening of IQOG CSIS (Spain) compounds”
Several values for one entry are separate records, joined by “and”; a condition that tells them apart may be missing. Equal values may be shown once. Potency and affinity values are given separately.

Assays:
Staphylococcus aureus = conditions: Concentration 32 ug.mL-1, ASSAY_TEST Inhibition of Bacterial Growth, detection method Absorption (OD600), MEDIA CAMHB, plate type 384well, NBS, CORNING #3640, time 18 hr
Escherichia coli = conditions: Concentration 32 ug.mL-1, ASSAY_TEST Inhibition of Bacterial Growth, detection method Absorption (OD600), MEDIA CAMHB, plate type 384well, NBS, CORNING #3640, time 18 hr

SMILES	Inhibition (Staphylococcus aureus) [%]	Inhibition (Escherichia coli) [%]	Inhibition (Staphylococcus aureus; 32 ug/mL)	Inhibition (Escherichia coli; 32 ug/mL)
C=CCNc1nc(N)c(C#N)cc1C#N	40.4	-12.52		
COc1ccc2cc(C3C(C(C)=O)=C(C)Oc4nc5c(c(N)c43)CCC5)c(Cl)nc2c1 (stereo unspecified)	7.35	4.4		
Cl.ClCCCN1CCCCC1	19.47	17.01		
CC1Cc2c(nc3c(c2N)CCCC3)NC1=O (stereo unspecified)	29.78	-3.82		
COc1cccc(C2c3ccc4ccccc4c3OC(=NBr)C2(Br)C#N)c1 (stereo unspecified)	27.48	-7.21		
COc1ccc(CNNC(=O)c2cc3ccccc3[nH]2)cc1O	5.63	2.63		
C=CCNc1[nH]c2ccc(O)cc2c1C#N	32.95	-4.66		
CN(C)c1nc2nc3c(c(N)c2c(-c2ccccc2)c1C#N)CCCC3	5.71	-1.51		
O=C1OC(c2ccccc2)=NC1=Cc1ccccc1Cl	16.61	12.84		
O=C(Cc1cccc2ccccc12)N/N=C/c1c[nH]c2ccccc12	12.36	15.45		
COc1[nH]c(=O)ccc1C#N	31.13	-5.91		
C#CCN(C)c1nc(NC2CCN(Cc3ccccc3)CC2)c(C#N)c(-c2ccccc2)c1C#N	0.44	-3.84		
CCOC(=O)C1=C(C)Oc2nc3c(c(N)c2C1c1ccc(O)c(OC)c1)CCC3 (stereo unspecified)	-3.09	-6.01		
O=C(N/N=C/c1c[nH]c2ccccc12)c1ccco1	13.11	12.98		
COc1cc(C2c3c(nc4c(c3N)CCCC4)Oc3ccc4ccccc4c32)cc(OC)c1OC (stereo unspecified)	14.84	14.05		
Cc1ccc(C=C2N=C(c3ccccc3)OC2=O)cc1	7.55	3.61		
O=C(NNCCc1ccccc1)c1cc2ccccc2[nH]1	-6.37	-5.83		
CCCCNNC(=O)c1cc2ccccc2[nH]1	0.71	-2.05		
CN1C/C(=C\Cl)n2c1c(C#N)c(-c1ccccc1)c(C#N)c2=O	14.24	-33.76		

SMILES	Inhibition (Staphylococcus aureus) [%]	Inhibition (Escherichia coli) [%]	Inhibition (Staphylococcus aureus; 32 ug/mL)	Inhibition (Escherichia coli; 32 ug/mL)
CCOC(=O)C1=C(C)OC(N)=C(C#N)C1c1cccs1 (stereo unspecified)	8.64	-14.26		
COc1ccc(C2c3c(ccc4ccccc34)OC(=NBr)C2(Br)C#N)cc1OC (stereo unspecified)	13.88	-20.35		
N#CC1=C(Cl)Oc2ccc3ccccc3c2C1c1ccccc1 (stereo unspecified)	24.96	12.43		
CC(=O)n1cc(/C=C2\N=C(c3ccccc3)OC2=O)c2ccccc21	15.78	15.77		
C#CCNc1ccc(Cl)nn1	21.22	-28.17		
C#CCN1CCc2nc3nc(NC4CCN(Cc5ccccc5)CC4)c(C#N)cc3c(N)c2C1	26.68	-8.32		
COc1ccc2c(c1)cc(CO)n2C	3.66	11.03		
C#CCN(C)Cc1cc2cc(OCCCCC3CCN(Cc4ccccc4)CC3)ccc2n1C.Cl	41	-14.71		
CNN=C1N=C(SCc2ccccc2)SC1=O	8.05	4.4		
C#CCN(C)c1nc(NCC2CCN(Cc3ccccc3)CC2)c(C#N)c(-c2ccccc2)c1C#N.Cl	36.49	-7.12		
Cc1nc(Nc2ccccc2)c2c(C)nn(-c3ccccc3)c2n1	15.21	8.02		
O=C(Cc1c[nH]c2ccccc12)NNCc1ccccc1	-6.19	-10.21		
CCOC(=O)C1=C(C)OC(N)=C(C#N)C1c1ccc(OC)cc1 (stereo unspecified)	9.52	-2.05		
CC(=O)Nc1nn(C)c2nc3nc4c(c(N)c3cc12)CCCC4			26.15% and 21.32%	-7.37% and -4.67%
N#Cc1cc(C#N)c(Cl)nc1Cl	15.28	-15.75		
N#CC1=C(Cl)Oc2c(ccc3ccccc23)C1c1ccc([N+](=O)[O-])cc1 (stereo unspecified)	7.21	-24.25		
COc1ccc2c(c1)cc(C(=O)O)n2C	20.8	-7.03		
Cc1ccc(C(O)SNNc2ncnc3c2c(C)nn3-c2ccccc2)cc1 (stereo unspecified)	5.38	11.97		
Cn1ccnc1C1C(C#N)=C(N)Oc2c1ccc1cccnc21 (stereo unspecified)	12.96	-14.85		
